Measurements published in PubChem BioAssay AID624305 (National Center for Advancing Translational Sciences (NCATS), 2012).
Inconclusive results are not listed. Entries that show only a call come without a potency. The source made the active and inactive calls. Calls come from the whole dose curve; as a rule, active = well fitted activation curve with a large enough effect; inconclusive = small, poorly fitted or top-dose-only effect; inactive = no such curve, though single readings can be large or run the other way.

experiment: qHTS assay for re-activators of p53 using a Luc reporter: Hit Validation; settings: p53-responsive luciferase reporter cells, luminescence, H1299 line expressing heat-sensitive Ala138Val p53; series mostly up to 46.1 µM; note: nearly all actives have a fitted effect of over 75% in size
How it was run: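 Hit confirmation with a 1:5 dilution series, at 37 deg C for 24 hrs, in H1299 cells co-expressing temperature-sensitive p53-A138V and p53-responsive luciferase. Nocodazole served as control; luminescence read after 10 min with detection reagent.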
Potency is the fitted concentration of half-maximal effect.

Q: For `O=C(NC1CCCCC1)c1ccc(-c2ccccc2F)o1`, which Potency is on record?
A: Its Potency is 3.66 µM (active).

Q: With `Cc1ccc(NC(=O)/C=C/c2ccco2)nc1` as the compound, how does the Potency read?
A: Its Potency is 2.59 µM (active).

Q: For `Clc1ccc(OCc2nc(-c3ccccn3)n[nH]2)cc1`, which Potency is on record?
A: Its Potency is “inactive”.

Q: For `CCc1ccc2oc(-c3ccc(N)cc3)nc2c1`, which Potency is on record?
A: The Potency was 0.092 µM (active).

Q: For `O=C(CC1CCCCC1)NCc1ccc(Cl)cc1`, which Potency is on record?
A: The Potency was 11.6 µM (active).

Q: For `COc1ccc(/C(N)=N/OC(=O)c2cccs2)cc1`, which Potency is on record?
A: The Potency was 5.17 µM (active).

Q: For `COCC(=O)Nc1nnc(COc2ccccc2)s1`, which Potency is on record?
A: Its Potency is “inactive”.

Q: For `COc1ccc([N+](=O)[O-])cc1NC(=O)C1CCCCC1C(=O)O` (centres undefined), which Potency is on record?
A: The Potency was “inactive”.

Q: For `O=C(Oc1ccccc1/C=C\C(=O)c1cc2ccccc2o1)c1cccc(F)c1`, which Potency is on record?
A: Its Potency is 0.206 µM (active).

Q: Which Potency does the source give for `CC(=O)OCC(=O)Nc1ccc(N=Nc2ccccc2)cc1` here?
A: Its Potency is 0.651 µM (active).

Q: Which Potency does the source give for `Cc1ccc(CSc2nc3ccncc3[nH]2)cc1` here?
A: Its Potency is “inactive”.

Q: For `CN(Cc1ccccc1)C(=O)CNC(=O)Cn1cnc2ccccc2c1=O`, which Potency is on record?
A: Its Potency is “inactive”.

Q: For `C/C(=N/NC(=O)c1ccc2c(c1)OCO2)c1ccc(NC(=O)C(F)(F)F)cc1`, which Potency is on record?
A: The Potency was 9.2 µM (active).

Q: For `CC(C)(C)c1cc(-n2ccnc2)n2ncc(-c3ccc(Cl)cc3)c2n1`, which Potency is on record?
A: Its Potency is “inactive”.

Q: Which Potency does the source give for `c1ccc(-c2cn3c(n2)SCC3)cc1` here?
A: The Potency was 9.2 µM (active).

Q: For `COCCn1c(SCC(=O)Nc2ccc(N3CCOCC3)cc2)nc2ccccc21`, which Potency is on record?
A: Its Potency is “inactive”.

Q: Which Potency does the source give for `O=C(CSc1nnc(-c2ccc(F)cc2)c2ccccc12)Nc1ccccc1` here?
A: The Potency was “inactive”.

Q: Which Potency does the source give for `CC(C)N1C(=O)CN(C2CCCCCC2)C(=O)C1c1ccccc1F` (centres undefined) here?
A: The Potency was “inactive”.

Q: Which Potency does the source give for `O=C(Oc1c(Cl)cc(Cl)c2cccnc12)c1cccc([N+](=O)[O-])c1` here?
A: Its Potency is “inactive”.
